“And” between values parts separate entries of the source, which are not always exact repeats. Equal values may be shown once. Inconclusive results are not listed. The source made the active and inactive calls. Unless noted, calls come from the whole dose curve; as a rule, active = well fitted curve in the direction sought with a large enough effect in the repeat runs; inconclusive = weak or mixed curves; inactive = no such curve, though single readings can be large; an effect the other way counts as inactive or inconclusive.
Legend:
[1] = qHTS assay for small molecules that induce genotoxicity in human embryonic kidney cells expressing luciferase-tagged ATAD5 (AID 651632); note: nearly all actives have a fitted effect of over 15% in size; note: potency is the fitted concentration of half-maximal effect
Outline: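 Quantitative HTS in HEK293T expressing luciferase-tagged ATAD5, whose levels rise upon DNA damage. Exposure ran 16 hr at 37C and 5% CO2, with luminescence read 30 min after Amplite addition at room temperature.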

[2] = qHTS assay for small molecule agonists of the p53 signaling pathway - cell viability (AID 651633; calls by dose curve; note: nearly all actives have a fitted effect of over 30% in size; note: potency is the fitted concentration of half-maximal effect)
Outline: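 Viability counter-read: CellTiter-Glo luminescence (30 min, room temperature) in the same p53RE-bla plates. These plates had been exposed to compounds for 16 h at 37 C.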

[3] = qHTS assay for small molecules that induce genotoxicity in human embryonic kidney cells expressing luciferase-tagged ATAD5 - cell viability (AID 651634; calls by dose curve; note: nearly all actives have a fitted effect of over 25% in size)
Outline: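 After 15.5 hr incubation with compound at 37C, 5% CO2, HEK293T ATAD5-luciferase cells received CellTiter-Fluor reagent; fluorescence intensity was quantified following 30 min at 37C.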

[4] = qHTS assay for small molecule disruptors of the mitochondrial membrane potential - cell viability (AID 720634; calls by dose curve;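 note: human HepG2 liver cancer cells; series mostly up to about 83 µM; nearly all actives have a fitted effect of over 20% in size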)
Outline: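 ATP-based luminescent viability readout (CellTiter-Glo, 30 min, room temperature) in HepG2 cells multiplexed with the m-MPI membrane potential dye; compound exposure lasted 1 hr at 37 C.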

[5] = qHTS assay to test for compound auto fluorescence at 590 nm (red) in HepG2 cells (AID 720674)
Outline: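 We screened compounds on adherent HepG2 cells, incubating them for an hour at 37 C in 5% CO2 before reading emission at 590 nm under 540 nm excitation; values reflect equivalence to Rose Bengal sodium fluorescence.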

[6] = qHTS assay to test for compound auto fluorescence at 535 nm (green) in HepG2 cells (AID 720675)
[7] = qHTS assay to test for compound auto fluorescence at 590 nm (red) in HEK293 cells (AID 720679)
Outline: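 We plated HEK293 cells in 10% dialyzed FBS medium, let them adhere for 4-5 hr, then added 23 nL compound. Overnight at 37C and 5% CO2 preceded fluorescence measurement at 540/590nm.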

[8] = qHTS assay to test for compound auto fluorescence at 535 nm (green) in HEK293 cells (AID 720680)
[9] = qHTS assay to test for compound auto fluorescence at 460 nm (blue) in HEK293 cell free culture (AID 720681)
Outline: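 Blue fluorescence (Ex 405/Em 460 nm, triamterene-equivalent) was read immediately after pin transfer of compound or DMSO into medium (DMEM, 10% FBS) without cells.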

[10] = qHTS assay to test for compound auto fluorescence at 535 nm (green) in HEK293 cell free culture (AID 720682)
Outline: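 Green-label autofluorescence (485 nm excitation, 535 nm emission) measured on compound added to cell-free culture medium (DMEM, 10% FBS). Output is expressed relative to fluorescein.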

[11] = qHTS assay to test for compound auto fluorescence at 590 nm (red) in HEK293 cell free culture (AID 720683)
Outline: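 Red-channel autofluorescence of compounds in culture medium (DMEM, 10% FBS), no cells, measured at 540/590 nm. Rose Bengal sodium is the reference fluorophore for equivalence.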

[12] = qHTS assay to test for compound auto fluorescence at 590 nm (red) in HepG2 cell free culture (AID 720684)
Outline: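 Cell-free; medium MEM + 10% FBS; compound or DMSO added by pintool; read Ex 540/Em 590 nm; Rose Bengal sodium as red reference fluorophore.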

[13] = qHTS assay to test for compound auto fluorescence at 460 nm (blue) in HepG2 cell free culture (AID 720685)
Outline: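 Cell-free plates of MEM plus 10% FBS received 23 nL compound or DMSO vehicle; blue-channel (405/460 nm) intensity scored against triamterene as reference fluorophore.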

[14] = qHTS assay to test for compound auto fluorescence at 535 nm (green) in HepG2 cell free culture (AID 720686)
[15] = qHTS assay to test for compound auto fluorescence at 460 nm (blue) in HepG2 cells (AID 720687)
Outline: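 Blue-channel autofluorescence (Ex/Em 405/460 nm, triamterene-equivalent) was measured after 1 hr compound exposure at 37 C, 5% CO2. Cells were HepG2, plated overnight at 37 C in MEM plus 10% FBS.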

[16] = target: Glucocorticoid receptor (Homo sapiens) (UniProt P04150); assay: qHTS assay to identify small molecule agonists of the glucocorticoid receptor (GR) signaling pathway (AID 720691; active = well fitted activation curve with a large enough effect in the signal ratio in the repeat runs, not every such curve was filed as active; the % refers to the signal ratio; note: potency is the fitted concentration of half-maximal effect)
Outline: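 Cells: GR-bla HeLa, endogenous GR with stably integrated GRE-beta-lactamase reporter. Treatment 18 h, 37 C, compounds delivered in DMSO. Detection via LiveBLAzer B/G FRET substrate, 2 h RT, fluorescence intensity.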

[17] = qHTS assay for small molecule disruptors of the mitochondrial membrane potential (AID 720635); note: potency is the fitted concentration of half-maximal effect
Outline: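 Mitochondrial membrane potential tracked with Mito-MPS dye, red aggregates (ex 540/em 590 nm) against green monomers (ex 490/em 535 nm). Compound treatment 1 hr at 37C, dye 30 min in HepG2.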

[18] = qHTS assay to test for compound auto fluorescence at 460 nm (blue) in HEK293 cells (AID 720678)
Outline: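 Triamterene serves as the blue fluorophore standard. Compound signal at 405/460 nm is read in HEK293 wells (2,000 cells, 10% dialyzed FBS) after overnight treatment at 37C.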

[19] = target: Glucocorticoid receptor (Homo sapiens) (UniProt P04150); assay: qHTS assay to identify small molecule antagonists of the glucocorticoid receptor (GR) signaling pathway (AID 720692; active = well fitted inhibition curve with a large enough effect in the signal ratio in the repeat runs, not every such curve was filed as active; the % refers to the signal ratio)
Outline: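 Quantitative HTS in antagonist format: HeLa cells expressing endogenous GR and a stably integrated GRE-bla reporter, stimulated with 5 nM dexamethasone (final) alongside test compounds for 18 h.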
% is set by controls: 0 for no effect and ±100 for the full control effect.

Chain of Glucocorticoid receptor (Homo sapiens) (P04150 whole entry, looked up): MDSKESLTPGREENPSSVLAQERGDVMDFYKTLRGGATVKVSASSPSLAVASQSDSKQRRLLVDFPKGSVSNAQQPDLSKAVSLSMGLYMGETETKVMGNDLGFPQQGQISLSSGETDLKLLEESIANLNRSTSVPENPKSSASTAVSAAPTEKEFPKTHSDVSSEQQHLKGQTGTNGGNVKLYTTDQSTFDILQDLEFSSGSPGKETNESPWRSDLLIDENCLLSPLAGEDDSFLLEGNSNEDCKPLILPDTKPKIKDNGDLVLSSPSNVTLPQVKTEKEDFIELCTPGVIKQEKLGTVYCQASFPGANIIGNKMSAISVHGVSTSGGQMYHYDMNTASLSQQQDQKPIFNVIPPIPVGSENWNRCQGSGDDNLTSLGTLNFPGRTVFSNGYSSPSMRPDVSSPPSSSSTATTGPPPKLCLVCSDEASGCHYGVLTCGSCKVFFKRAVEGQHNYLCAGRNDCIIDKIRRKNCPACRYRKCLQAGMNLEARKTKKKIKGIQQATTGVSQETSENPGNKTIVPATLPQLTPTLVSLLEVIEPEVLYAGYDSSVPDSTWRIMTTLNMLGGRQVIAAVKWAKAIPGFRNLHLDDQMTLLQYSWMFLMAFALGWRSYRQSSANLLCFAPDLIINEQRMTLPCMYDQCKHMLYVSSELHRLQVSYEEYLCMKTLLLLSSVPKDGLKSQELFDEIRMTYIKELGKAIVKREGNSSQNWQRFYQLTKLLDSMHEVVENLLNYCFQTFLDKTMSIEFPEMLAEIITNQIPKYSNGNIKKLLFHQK

CCOC(=O)OC(C)OC1=C(C(=O)Nc2ccccn2)N(C)S(=O)(=O)c2ccccc21 (stereo not given)
inactive: Potency [2] | Potency [3] | outcome [4] | outcome [5] | outcome [6] | outcome [7] | outcome [8] | outcome [9] | outcome [10] | outcome [11] | outcome [12] | outcome [13] | outcome [14] | outcome [15]
active: Potency [1] 3.35 µM | Potency [16] 5.35 µM

Cc1nc2ccc(CN(C)c3ccc(C(=O)N[C@@H](CCC(=O)O)C(=O)O)s3)cc2c(=O)[nH]1
inactive: Potency [1] | outcome [4] | Potency [17] | outcome [6] | outcome [7] | outcome [8] | outcome [9] | outcome [10] | outcome [11] | outcome [12] | outcome [13] | outcome [14] | outcome [15]
active: Potency [2] 106 nM and 150 nM

CCCC[N+](C)(CCCC)CCCC
inactive: Potency [1] | Potency [2] | outcome [4] | Potency [17] | outcome [5] | outcome [6] | outcome [18] | outcome [7] | outcome [8] | outcome [9] | outcome [10] | outcome [11] | outcome [12] | outcome [13] | outcome [14] | outcome [15] | Potency [16] | Potency [19]

CC(C)c1ccc2ncccc2c1
inactive: Potency [1] | Potency [3] | outcome [4] | outcome [5] | outcome [6] | outcome [18] | outcome [7] | outcome [8] | outcome [10] | outcome [11] | outcome [12] | outcome [13] | outcome [14] | outcome [15]

C1CCC2=NCCCN2CC1
inactive: Potency [2] | Potency [3] | outcome [4] | Potency [17] | outcome [5] | outcome [6] | outcome [18] | outcome [7] | outcome [8] | outcome [10] | outcome [11] | outcome [12] | outcome [13] | outcome [15] | Potency [16] | Potency [19]

CC[N+](C)(CC)CCOC(=O)C1c2ccccc2Oc2ccccc21
inactive: Potency [2] | Potency [3] | outcome [4] | Potency [17] | outcome [5] | outcome [6] | outcome [18] | outcome [7] | outcome [9] | outcome [10] | outcome [11] | outcome [12] | outcome [13] | outcome [14] | outcome [15]

CC(=O)OCC(=O)[C@@]1(O)[C@H](C)C[C@H]2[C@@H]3CCC4=CC(=O)C=C[C@]4(C)[C@@]3(F)[C@@H](O)C[C@@]21C
inactive: Potency [1] | Potency [2] | outcome [4] | outcome [5] | outcome [6] | outcome [7] | outcome [8] | outcome [10] | outcome [11] | outcome [12] | outcome [13] | outcome [14] | outcome [15]

Nc1ccn([C@@H]2O[C@H](CO)[C@@H](O)[C@@H]2O)c(=O)n1
inactive: Potency [1] | Potency [2] | Potency [3] | outcome [5] | outcome [6] | outcome [18] | outcome [7] | outcome [8] | outcome [10] | outcome [11] | outcome [12] | outcome [13] | outcome [14] | outcome [15] | Potency [16]

CCCCc1ccc2c(n1)[C@@H](c1ccc(OC)cc1C[C@H](C)C(=O)O)[C@H](C(=O)O)[C@H]2c1ccc2c(c1)OCO2
inactive: Potency [1] | Potency [2] | Potency [3] | outcome [5] | outcome [6] | outcome [7] | outcome [9] | outcome [10] | outcome [11] | outcome [12] | outcome [13] | outcome [14] | outcome [15] | Potency [16] | Potency [19]

O=C(c1ccccc1O)c1ccccc1O
inactive: Potency [1] | Potency [3] | outcome [4] | outcome [5] | outcome [6] | outcome [18] | outcome [7] | outcome [8] | outcome [9] | outcome [10] | outcome [11] | outcome [12] | outcome [13] | outcome [14] | outcome [15] | Potency [19]
active: Potency [17] 12.1 µM

CCCCN(CCC(=O)OCC)C(C)=O
inactive: Potency [1] | Potency [2] | Potency [3] | outcome [4] | outcome [6] | outcome [18] | outcome [7] | outcome [9] | outcome [10] | outcome [11] | outcome [12] | outcome [13] | outcome [14] | outcome [15] | Potency [19]

CC(C)(N)C#N
inactive: Potency [1] | Potency [2] | Potency [3] | outcome [4] | outcome [5] | outcome [6] | outcome [7] | outcome [8] | outcome [9] | outcome [10] | outcome [11] | outcome [12] | outcome [13] | outcome [14] | Potency [16]

CO[C@@]1(NC(=O)C(C(=O)O)c2ccc(O)cc2)C(=O)N2C(C(=O)O)=C(CSc3nnnn3C)CO[C@@H]21 (stereo not given in full)
inactive: Potency [1] | Potency [2] | outcome [4] | fluorescence, relative to Rose Bengal [5] 0.111% [at 18.6 µM] | fluorescence, % of fluorescein control [6] -0.0745% [at 18.6 µM] | fluorescence, % of triamterene [18] 0.184% [at 18.6 µM] | fluorescence, % of fluorescent control [7] 0.0051% [at 18.6 µM] | fluorescence, % of fluorescein [8] 0.0617% [at 18.6 µM] | fluorescence, % of fluorescent control [9] 0.413% [at 18.6 µM] | activity change [10] 0.0756% [at 18.6 µM] | fluorescence, % of fluorescent control [11] 0.0003% [at 18.6 µM] | fluorescence, % of Rose Bengal [12] -0.105% [at 18.6 µM] | fluorescence, % of fluorescent control [13] 0.334% [at 18.6 µM] | fluorescence, % of fluorescein control [14] 0.0104% [at 18.6 µM] | fluorescence, % of fluorescent control [15] 0.208% [at 18.6 µM] | Potency [16]

Cc1c(N)c(=O)n(-c2ccccc2)n1C
inactive: Potency [2] | Potency [3] | outcome [4] | Potency [17] | fluorescence, relative to Rose Bengal [5] -0.0352% [at 18.6 µM] | fluorescence, % of fluorescein control [6] 0.0089% [at 18.6 µM] | fluorescence, % of triamterene [18] 0.0036% [at 18.6 µM] | fluorescence, % of fluorescent control [7] 0.258% [at 18.6 µM] | fluorescence, % of fluorescent control [9] 0.0935% [at 18.6 µM] | activity change [10] -0.102% [at 18.6 µM] | fluorescence, % of fluorescent control [11] 0.419% [at 18.6 µM] | fluorescence, % of Rose Bengal [12] 0.0086% [at 18.6 µM] | fluorescence, % of fluorescent control [13] -0.0617% [at 18.6 µM] | fluorescence, % of fluorescein control [14] -0.0689% [at 18.6 µM] | Potency [16] | Potency [19]

CCN[C@H]1C[C@H](C)S(=O)(=O)c2sc(S(N)(=O)=O)cc21
inactive: Potency [1] | Potency [3] | outcome [4] | Potency [17] | outcome [5] | outcome [6] | outcome [7] | outcome [8] | outcome [9] | outcome [10] | outcome [11] | outcome [12] | outcome [13] | Potency [16] | Potency [19]
